Compound activity as filed in PubChem BioAssay.
Only some compounds are listed: those with a hit (about 11% of all), similar ones and a draw of the others.
G9a block = G9a (human) methyltransferase inhibition; AID 504332; G9a H3K9 monomethylation, AlphaScreen, 2 h; 350,000 tested, 8.8% active; Q96KQ7; Potency, µM (top dose mostly 102 µM), actives largely listed as inhibitors; also: nearly all actives have a fitted effect of over 75% in size
Target sequence (Q96KQ7 913-1193 limits assumed): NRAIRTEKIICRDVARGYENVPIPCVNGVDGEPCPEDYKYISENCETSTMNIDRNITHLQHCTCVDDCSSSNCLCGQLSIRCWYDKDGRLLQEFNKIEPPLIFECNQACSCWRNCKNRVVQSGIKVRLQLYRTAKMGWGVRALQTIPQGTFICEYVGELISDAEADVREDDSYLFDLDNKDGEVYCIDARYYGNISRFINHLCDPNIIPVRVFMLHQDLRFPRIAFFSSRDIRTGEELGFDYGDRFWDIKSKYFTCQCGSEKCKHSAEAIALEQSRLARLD
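Using a bead-based AlphaScreen, monomethylated H3K9 product from 2 h room-temperature reactions (G9a 20 nM, peptide 500 nM, SAM 20 uM) was detected with 0.5 ug/mL rabbit anti-H3K9me1 antibody.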
L3MBTL1 block = L3MBTL1 (human) inhibition; Q9Y468; AlphaScreen L3MBTL1–H3K9me1 peptide binding; Potency, µM (titrated, usually from 57.1 µM), hits mostly inhibitors; 230,000 tested, 0.66% active; also: nearly all actives have a fitted effect of over 60% in size
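First, the protein-peptide complex forms for 30 min at room temperature (L3MBTL1 50 nM, biotinylated H3K9me1 peptide 75 nM). Next, compounds are pin-transferred and incubated 30 min. Finally, AlphaScreen beads are added and read after 30 min.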
BAZ2B inh = blocks human BAZ2B; Q9UIF8; AlphaScreen BAZ2B-H3K14Ac peptide displacement; Potency, µM (top dose mostly 114 µM), actives largely listed as inhibitors; 360,000 tested, 4.4% active; also: nearly all actives have a fitted effect of over 60% in size
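AlphaScreen displacement of biotin-H3(5-23)K14Ac peptide (50 nM final) from BAZ2B (50 nM final) in PBS pH 7.4, 0.01% Tween-20; complex preformed 30 min RT, then compounds (top 110 uM) 30 min RT, beads 20 min dark.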
JMJD2A Tudor = blocks the human JMJD2A Tudor domain; AlphaScreen JMJD2A-Tudor / H3K4me3 peptide binding; Potency, µM (top dose mostly 114 µM), most hits filed as inhibitors; 390,000 tested, 4.4% active; also: nearly all actives have a fitted effect of over 50% in size
PI5P4K alpha inh = PI5P4K alpha (human) kinase inhibition; P48426; PI5P4Kalpha enzyme, ADP-Glo luminescence, 60 min; stronger effect = lower value; max response, %; 330,000 tested, 1.2% active; active = max response of -50% or lower; inconclusive = between -30% and -50%; inactive = -30% or higher; also: value at the top dose of about 77 µM
Target sequence (P48426 whole entry, looked up): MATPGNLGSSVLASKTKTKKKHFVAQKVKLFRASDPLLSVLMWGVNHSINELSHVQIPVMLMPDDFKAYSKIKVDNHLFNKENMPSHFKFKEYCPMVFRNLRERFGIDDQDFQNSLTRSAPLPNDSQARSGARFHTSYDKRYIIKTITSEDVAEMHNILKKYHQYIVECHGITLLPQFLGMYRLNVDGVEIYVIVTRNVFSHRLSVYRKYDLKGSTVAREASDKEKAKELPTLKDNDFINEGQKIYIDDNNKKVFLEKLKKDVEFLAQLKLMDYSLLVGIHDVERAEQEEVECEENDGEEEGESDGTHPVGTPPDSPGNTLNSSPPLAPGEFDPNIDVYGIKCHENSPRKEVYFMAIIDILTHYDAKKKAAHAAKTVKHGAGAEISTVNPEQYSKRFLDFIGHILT
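Quantitative HTS of the MLSMR library against PI5P4Kalpha with substrate. ATP added last at 5 microM final; room temperature, 60 minutes. Remaining ATP depleted, ADP converted and read as luminescence.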
HP1b binding inh = HP1-beta chromodomain-methylated histone interaction inhibition. P83916. Potency, µM (titrated, usually from 114 µM), actives largely listed as inhibitors. 390,000 tested, 0.56% active. AlphaScreen HP1-beta / biotin-H3K9me3 peptide binding. AID 540317; also: nearly all actives have a fitted effect of over 70% in size
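AlphaScreen: HP1-beta (50 nM) preformed 30 min with biotin-H3(1-18)K9me3 peptide (50 nM) in PBS pH 7.4, 0.01% Tween-20. Compound added for 30 min at RT, then streptavidin donor/nickel chelate acceptor beads (10 ug/mL) for 30 min.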
Hits are given with their value; [ ] = another dose, or the depositor's remark. Unless noted, calls follow the shape of the dose curve; as a rule, active = well fitted inhibition curve with a large enough effect; inconclusive = small, poorly fitted or top-dose-only effect; inactive = no such curve, though single readings can be large or run the other way.

What do the screens show for `CC(C)CC(=O)c1c[nH]c(C(=O)NCc2cccs2)c1`?
G9a block: 0.22µM; BAZ2B inh: inactive; JMJD2A Tudor: inactive; PI5P4K alpha inh: inactive; HP1b binding inh: inactive

What do the screens show for `COC(=O)c1cccc(N2C(=O)c3ccccc3S2(=O)=O)c1`?
G9a block: 56.2µM; L3MBTL1 block: inactive; BAZ2B inh: inactive; JMJD2A Tudor: inactive; PI5P4K alpha inh: inactive; HP1b binding inh: inactive

What do the screens show for `O=C1CC(Sc2nnnn2-c2ccccc2)C(=O)N1c1cccc(Cl)c1` (centres undefined)?
G9a block: 0.89µM; L3MBTL1 block: inactive; BAZ2B inh: inactive; JMJD2A Tudor: inactive; PI5P4K alpha inh: inactive; HP1b binding inh: inactive

How did Cc1ccc(CNC(=O)Cn2ccn(-c3ccc(C)c(C)c3)c(=O)c2=O)cc1 do in these assays?
G9a block: inactive; BAZ2B inh: inactive; JMJD2A Tudor: inactive; HP1b binding inh: inactive

Results for Cc1[nH]n(-c2ccccc2)c(=O)c1C=Nc1ccc(S(=O)(=O)NC(N)=O)cc1 ?
G9a block: inconclusive; BAZ2B inh: inactive; JMJD2A Tudor: inactive; PI5P4K alpha inh: inactive; HP1b binding inh: inactive

Results for Cc1nn(-c2ccccc2)c(OC(=O)c2ccccc2Br)c1S(=O)(=O)c1ccccc1 ?
G9a block: inactive; BAZ2B inh: inconclusive; JMJD2A Tudor: inactive; HP1b binding inh: inactive

How did COC(=O)c1ccccc1CSc1nsc(/C=C/N(C)C)c1C#N do in these assays?
G9a block: inactive[2.33 µM]; BAZ2B inh: 45µM; JMJD2A Tudor: 50µM; PI5P4K alpha inh: -57; HP1b binding inh: inconclusive

How did CC(C)(C)c1cc(C(=O)O)n[nH]1 do in these assays?
G9a block: 12.6µM; BAZ2B inh: inconclusive; JMJD2A Tudor: 50.1µM; HP1b binding inh: inactive

How did CCC(c1nnnn1Cc1cccs1)N1CCN(C2CCCC2)CC1 (centres undefined) do in these assays?
G9a block: inactive[12.7 µM]; BAZ2B inh: inactive; JMJD2A Tudor: inactive; PI5P4K alpha inh: inactive; HP1b binding inh: inactive

Results for Cn1c(C(=O)NCCN2CCN(Cc3ccccc3)CC2)cc2c(=O)n(C)c3ccccc3c21 ?
G9a block: inactive; BAZ2B inh: inactive; JMJD2A Tudor: inactive; PI5P4K alpha inh: inactive; HP1b binding inh: inactive

Results for O=C1NN(c2cccc(Br)c2)C(=O)/C1=C\c1ccc(N2CCOCC2)cc1 ?
G9a block: 79.4µM; BAZ2B inh: inconclusive; JMJD2A Tudor: inconclusive; PI5P4K alpha inh: inactive; HP1b binding inh: inactive

What do the screens show for `CCOC(=O)C1=C([Si](C)(C)C)c2ccccc2N(S(=O)(=O)C(F)(F)F)C1C(=O)OCC` (centres undefined)?
G9a block: inactive

What do the screens show for `CCN(CC)CCNC(=O)c1ccccc1N`?
G9a block: inactive; L3MBTL1 block: inactive; BAZ2B inh: inactive; JMJD2A Tudor: inactive; PI5P4K alpha inh: inactive; HP1b binding inh: inactive

How did Cc1nc(-c2ccc(S(=O)(=O)Nc3ccc(C#N)cc3)cc2)co1 do in these assays?
G9a block: inactive; BAZ2B inh: inactive; JMJD2A Tudor: inactive; HP1b binding inh: inactive

What do the screens show for `CCOc1ccc(/C=C2/SC(=S)N(n3c(C)ccc3C)C2=O)cc1`?
G9a block: 10µM; BAZ2B inh: 11µM; JMJD2A Tudor: 22µM; PI5P4K alpha inh: inactive; HP1b binding inh: 14µM

What do the screens show for `O=C(c1ccncc1)N1CCC[C@@]2(CCN(C(c3ccccc3)c3ccccc3)C2)C1`?
G9a block: inactive[12.7 µM]

What do the screens show for `O=C(O)c1cc([N+](=O)[O-])c(N2CCCC2)c([N+](=O)[O-])c1`?
G9a block: 8.9µM; L3MBTL1 block: inactive; BAZ2B inh: inactive; JMJD2A Tudor: inactive; PI5P4K alpha inh: inactive; HP1b binding inh: inactive

How did COc1cc(C2CC(=O)Oc3c(C(CCN4CCOCC4)c4ccc(N(C)C)cc4)c(OC)cc(OC)c32)cc(OC)c1OC (centres undefined) do in these assays?
G9a block: inconclusive; BAZ2B inh: 44.7µM; JMJD2A Tudor: 39.8µM; PI5P4K alpha inh: inactive; HP1b binding inh: inconclusive

Results for Cc1nc(-c2ccccc2)sc1CCNC(=O)c1ccco1 ?
G9a block: inactive; BAZ2B inh: inactive; JMJD2A Tudor: inactive; HP1b binding inh: inactive

Results for COc1ccc([C@]23Cc4cc(C#N)ccc4C(O2)C2=C(CC4(CCCCC4)OC2=O)O3)cc1 ?
G9a block: inactive[2.33 µM]; BAZ2B inh: inactive[22.9 µM]

Results for COc1ccc(Nc2nc3ccc(C)cc3nc2-n2nc(C)cc2C)cc1Cl ?
G9a block: inactive; BAZ2B inh: inactive; JMJD2A Tudor: inactive; HP1b binding inh: inactive

Results for O=C1CCc2cc(NS(=O)(=O)c3ccc(Cl)cc3)cc3c2N1CC3 ?
G9a block: inactive; L3MBTL1 block: inactive; BAZ2B inh: inactive; JMJD2A Tudor: inactive; PI5P4K alpha inh: inactive; HP1b binding inh: inactive

Results for COc1ccc(N2CCN(c3oc(-c4ccccc4OC)nc3C#N)CC2)cc1 ?
G9a block: 2.5µM; L3MBTL1 block: inconclusive; BAZ2B inh: 8.9µM; JMJD2A Tudor: 13µM; HP1b binding inh: inconclusive

How did CCc1nnc(NC(=O)c2c(-c3ccccc3)noc2C)s1 do in these assays?
G9a block: inactive; BAZ2B inh: inactive; JMJD2A Tudor: inactive; PI5P4K alpha inh: inactive; HP1b binding inh: inactive

Results for Cc1ccc(Cl)c(Nc2ccccc2C(=O)O)c1Cl ?
G9a block: inactive; L3MBTL1 block: inactive; BAZ2B inh: inactive; JMJD2A Tudor: inactive; PI5P4K alpha inh: inconclusive; HP1b binding inh: inactive

How did CCN(CC)c1ccc(NC(=O)CN(C)S(=O)(=O)c2cccc3nsnc23)c(C)c1 do in these assays?
G9a block: 18µM; JMJD2A Tudor: inconclusive; HP1b binding inh: inconclusive

What do the screens show for `CCOc1ccc(C2CC(=O)NC(NC(=O)c3cccc(Cl)c3)=N2)cc1` (centres undefined)?
G9a block: inactive; BAZ2B inh: inactive; JMJD2A Tudor: inactive; HP1b binding inh: inactive

Results for CCOc1ccc(CN(C)CCc2ccccn2)cc1 ?
G9a block: 18µM; BAZ2B inh: 56µM; JMJD2A Tudor: 18µM; PI5P4K alpha inh: inactive; HP1b binding inh: 25µM

Results for CCOC(=O)N1CCC(N2C(=O)c3ccccc3C2Nc2ccc(S(=O)(=O)N3CCOCC3)cc2)CC1 (centres undefined) ?
G9a block: 45µM; BAZ2B inh: inactive; JMJD2A Tudor: inactive; PI5P4K alpha inh: inactive; HP1b binding inh: inactive

Results for COc1cc(O)c(C(CC(=O)N2CCCC2)c2ccc(N(C)C)cc2)c(OC)c1 (centres undefined) ?
G9a block: inconclusive; BAZ2B inh: inconclusive; JMJD2A Tudor: inconclusive; PI5P4K alpha inh: inactive; HP1b binding inh: inactive

What do the screens show for `COc1cccc(C(=O)Nc2ccc(NC(C)=O)cc2)c1`?
G9a block: inactive[12.7 µM]; BAZ2B inh: inactive; JMJD2A Tudor: inactive; HP1b binding inh: inactive
